Entries with a potency or affinity are not part of this list. Activity calls are given as the source filed them. Cut-off not given; nearly all actives show IC50 up to about 0.91 µM.

In this assay the target is Calcium-dependent protein kinase 4 (Plasmodium falciparum (isolate 3D7)) (UniProt Q8IBS5). The experiment in a line: PfCDPK4 kinase inhibitors, biochemical, TCAMS library (AID 1159588). The conditions noted are these: recombinant PfCDPK4, Kinase-Glo ATP depletion luminescence. In general terms: Kinase-Glo reads ATP consumption through a luciferase reaction.
Chain of Calcium-dependent protein kinase 4 (Plasmodium falciparum (isolate 3D7)) (Q8IBS5 whole entry, looked up): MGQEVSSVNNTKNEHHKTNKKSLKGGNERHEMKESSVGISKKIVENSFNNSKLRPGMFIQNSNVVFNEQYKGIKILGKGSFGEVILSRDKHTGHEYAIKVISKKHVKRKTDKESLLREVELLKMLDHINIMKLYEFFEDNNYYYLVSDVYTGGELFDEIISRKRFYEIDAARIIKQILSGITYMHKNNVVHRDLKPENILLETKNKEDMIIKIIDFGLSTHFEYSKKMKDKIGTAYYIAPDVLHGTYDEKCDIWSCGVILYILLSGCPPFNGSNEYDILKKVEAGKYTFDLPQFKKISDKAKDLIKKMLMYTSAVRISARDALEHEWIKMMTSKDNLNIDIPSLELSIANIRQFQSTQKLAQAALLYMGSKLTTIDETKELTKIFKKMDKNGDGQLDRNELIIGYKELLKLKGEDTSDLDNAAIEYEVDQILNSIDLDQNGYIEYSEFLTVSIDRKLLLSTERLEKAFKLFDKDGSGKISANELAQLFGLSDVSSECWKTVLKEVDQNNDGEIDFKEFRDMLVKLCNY
Regarding `Cc1ccccc1C1CCN(C2CCC(NC(=O)/C=C/c3ccc(C(F)(F)F)cc3)CC2)CC1` (stereo not given), the result was inactive.
With `Cc1ccoc1C(=O)Nc1ccc(-c2cccc(-c3nc4c(C)cccc4[nH]3)c2)cc1`, the result was inactive.
`CCCNCc1ccc(-c2ccc(CN(C(=O)c3nn(-c4ccccc4)nc3C)C(C)CN(C)C)cc2)nc1` (stereo not given): the outcome was inactive.
For the compound `O=C(Cn1c(CCc2cccc(F)c2F)nc(=O)c2ccccc21)N(Cc1ccc(-c2ccc(C(F)(F)F)cc2)cc1)C1CCN(C2=NCCS2)CC1`, the result was inactive.
In the case of `COc1cc2nc(NCCc3ccccc3)nc(NCc3nccs3)c2cc1OC`, the result was inactive.
Consider `COc1ccc(-c2ccc(NC(=O)c3cccc(C#N)c3)cc2)cc1CN1CCN(C)CC1`, for which the result was inactive.
In the case of `O=C(/C=C/c1cccc2c1OCO2)Nc1ccnc2ccncc12`, the outcome was inactive.
Regarding `Cc1cc(N2CCN(C)CC2)nc2ccc(NC(=O)Cc3cccc(C(F)(F)F)c3)cc12`, the outcome was inactive.
For `Nc1nc(N)c2c(ccc3nn(Cc4cccnc4)cc32)n1`, the result was inactive.
In the case of `COc1ccc(-c2ccc(NC(=O)c3cccc(C#N)c3)cc2)cc1CN1CCCC(C(N)=O)C1` (stereo not given), the result was inactive.
With `Cc1cc2nc(-c3ccc(C(=O)NCc4ccc(Cl)c(Cl)c4)cc3)[nH]c2cc1C`, the outcome was inactive.
On to `O=C(Nc1cccc(Cl)c1Cl)N[C@H]1CCN(CCCCCNC(=O)[C@@H]2C[C@H]2c2ccc(Cl)c(Cl)c2)C1`, for which the result was inactive.
Take `O=C(Nc1ccc(CC(=O)N2CCc3cc(Cl)c(N4CCN(C/C=C/c5ccccc5)CC4)cc32)cc1)Nc1cccc([N+](=O)[O-])c1`: the outcome was inactive.
Then `NC1CCCN(Cc2ccc(-c3cccc(-c4nc5ccccc5[nH]4)c3)cc2)C1` (stereo not given), with “inactive”.
As for `O=C(Nc1cccc(Cl)c1N1CCOCC1)C(Cl)(Cl)Cl`, the outcome was inactive.
Take `O=S(=O)(c1cccc(F)c1)c1ccc(Nc2ncnc3cc(Br)sc23)cc1Cl`: the result was inactive.
As for `CCOC(=O)c1ccc(NC(=O)Nc2ccc(-c3ccc(-c4nc5ccccc5[nH]4)cc3)cc2)cc1`, the outcome was inactive.
As for `Cc1[nH]c(C)c(-c2ccc(-c3ccccc3F)nc2)c(=O)c1Br`, the result was inactive.
As for `CCOc1cc(C(=O)NCCCN2CCN(c3cccc(Cl)c3)CC2)ccc1-c1nc2cc(Cl)c(F)cc2[nH]1`, the result was inactive.
Regarding `CC(C)CCN1CCC(Oc2ccc(NC(=O)c3ccco3)cc2Cl)CC1`, the result was inactive.
In the case of `Cc1ccc(Nc2ccnc(Nc3ccc(F)c(Cl)c3)n2)cc1O`, the result was inactive.
As for `CCOc1c(CCNCCCCNCCc2ccc3ccccc3c2OCC)ccc2ccccc12`, the outcome was inactive.
As to `CC(=O)Oc1cc(C)ccc1C1CCN(CCCCNC(=O)c2ccc(NC(=O)c3ccc(Cl)cc3)cc2)CC1`, the result was inactive.
For the compound `Cc1cc(C)c2[nH]cc(C(=O)O)c(=O)c2c1`, the result was inactive.
Consider `CN1CCC(Oc2ccc(CN3CC[C@H](NC(=O)c4ccc(F)c(F)c4)C3)c3ccccc23)C1` (stereo not given in full), for which the result was inactive.
On to `CC(C)Nc1cc(C(=O)N[C@@H](Cc2ccccc2)[C@H](O)CNC(C)(C)c2cccc(C(F)(F)F)c2)cc(N2CCCCS2(=O)=O)c1`, for which the result was inactive.
For `COc1ccc2c(NN=Cc3ccccn3)ccnc2c1` the value was “inactive”.
Take `O=C(Nc1ccc(-c2csc3nccn23)cc1)c1ccc(Cl)cc1`: the result was inactive.
Then `CCOCCCNc1ncc(-c2ccsc2)c(-c2nc(C)cs2)n1`, with “inactive”; and `CCc1c(CCNCCCCCCNCCc2ccccc2)ccc(OC)c1OC`, with “inactive”.
Consider `Nc1nc(N)c2c3c(cnc2n1)CCCC3`, for which the outcome was inactive.
Consider `Cc1nc2ccc([N+](=O)[O-])cc2c(=O)n1OCc1ccccc1`, for which the outcome was inactive.
On to `OCC(c1ccccc1)n1c(COc2ccc(Cl)cc2)nc2c(OCCCN3CCCCC3)cccc21` (stereo not given), for which the outcome was inactive.
Take `COc1ccc2nccc([C@@H](O)CN3CCC(NCc4nc5c([N+](=O)[O-])cccc5[nH]4)CC3)c2c1`: the result was inactive.
For the compound `CCC1(CC)N=C(N)N=C(N)C1c1ccc(Cl)c(Cl)c1` (stereo not given), the result was inactive.
Take `COc1c(C2CCN(CCCCNC(=O)c3ccc(-c4ccc(Cl)cc4)cc3)CC2)ccc2c1C(C)(C)CCC2(C)C`: the outcome was inactive.
On to `CCOC(=O)c1cccc(NC(=O)Nc2cc(C)nc3ccccc23)c1`, for which the result was inactive.
`O=C(Nc1ccc([N+](=O)[O-])cc1)Nc1nc2ccc(Cl)cc2s1`: the result was inactive.
For `COc1ccccc1N1CCN(Cc2c(NC(C)=O)sc(C)c2C)CC1`, the result was inactive.
For `COc1ccc(C=NNc2nc3ccccc3[nH]2)cc1O` the value was “inactive”.

For the origin of these results see PubChem BioAssay.
